Screening results (PubChem)
This excerpt belongs to a sample that is enriched for hits.
GluA2 TARP mod = modulators of AMPA receptor GluA2-stargazin complexes. actives 3.5% (n = 40,000). O88602+P19491. calls only at 30 µM. HEK293 GluA2+stargazin, membrane potential dye (FDSS), glutamate EC50; hits were called plate by plate, in both directions;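 active = any of four per-well response measures lying three or more SD from its plate-wide compound average, in either direction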
Target sequence (O88602 whole entry, looked up): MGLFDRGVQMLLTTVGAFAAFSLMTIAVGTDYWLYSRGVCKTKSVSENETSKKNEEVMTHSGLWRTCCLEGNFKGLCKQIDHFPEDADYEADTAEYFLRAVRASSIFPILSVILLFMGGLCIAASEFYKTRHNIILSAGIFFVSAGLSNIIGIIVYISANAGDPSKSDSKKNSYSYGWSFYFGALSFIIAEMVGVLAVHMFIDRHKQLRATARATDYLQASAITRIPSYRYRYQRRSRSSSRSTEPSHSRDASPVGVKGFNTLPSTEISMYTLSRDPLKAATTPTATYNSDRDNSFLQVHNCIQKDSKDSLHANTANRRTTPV
Target sequence (P19491 whole entry, looked up): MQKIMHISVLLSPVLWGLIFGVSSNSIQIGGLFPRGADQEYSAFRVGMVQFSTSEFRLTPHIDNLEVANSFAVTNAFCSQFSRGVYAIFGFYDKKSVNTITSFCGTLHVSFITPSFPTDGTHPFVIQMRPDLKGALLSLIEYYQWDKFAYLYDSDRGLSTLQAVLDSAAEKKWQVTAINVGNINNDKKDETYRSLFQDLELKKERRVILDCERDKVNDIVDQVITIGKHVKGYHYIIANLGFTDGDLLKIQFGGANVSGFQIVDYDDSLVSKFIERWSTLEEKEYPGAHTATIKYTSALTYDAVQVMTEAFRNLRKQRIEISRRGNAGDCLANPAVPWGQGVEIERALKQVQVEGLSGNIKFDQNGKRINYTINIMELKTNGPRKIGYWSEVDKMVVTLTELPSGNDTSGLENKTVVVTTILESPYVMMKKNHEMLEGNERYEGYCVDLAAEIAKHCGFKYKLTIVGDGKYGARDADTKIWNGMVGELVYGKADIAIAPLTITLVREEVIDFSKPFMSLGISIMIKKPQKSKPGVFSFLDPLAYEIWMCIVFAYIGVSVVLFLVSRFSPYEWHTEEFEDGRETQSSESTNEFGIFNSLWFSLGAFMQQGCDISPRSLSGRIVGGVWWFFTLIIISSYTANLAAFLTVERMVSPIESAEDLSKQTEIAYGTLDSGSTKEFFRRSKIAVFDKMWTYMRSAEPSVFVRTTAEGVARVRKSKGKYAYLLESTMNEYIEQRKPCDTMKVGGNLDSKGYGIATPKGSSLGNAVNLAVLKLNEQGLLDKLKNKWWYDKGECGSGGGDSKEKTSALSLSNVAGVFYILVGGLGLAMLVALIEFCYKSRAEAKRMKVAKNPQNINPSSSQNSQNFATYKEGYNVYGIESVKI
GIRK2 act = Activators of human GIRK2-containing channels | activation (% efficacy), % for hits at 37.5 µM | 34,000 tested, under 10 active | P48051 | HEK293 GIRK2/NPY4 cells, thallium flux fluorescence;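 active = primary screen hit, no activity in plain HEK293 cells, and in GIRK2-only cells above 5% efficacy rising with concentration; inactive = the rest, including fluorescent compounds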;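 note: efficacy is normalized control-subtracted fluorescence 15 s after thallium addition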
Active calls of the source: *; i = inactive; . = no result shown; + = active, no number; ! = not active in a repeat.

SMILES | GluA2 TARP mod | GIRK2 act
Cc1ccc(S(=O)(=O)N2CCN(CCn3cccn3)CC2)c(C)c1 | + | i
COc1ccc(Cl)cc1S(=O)(=O)Nc1ccc2c(c1)N(C(=O)c1ccco1)CC2 | i | i
COCCn1c(=NC(=O)CS(=O)(=O)c2ccc(OC)cc2)sc2cc(F)cc(F)c21 | i | i
O=C(NCCOc1ccc2nnc(-c3ccccc3)n2n1)Nc1ccc2c(c1)OCCO2 | i | i
COc1cccc(-n2nnc3c(N4CCN(C(=O)c5cccs5)CC4)ncnc32)c1 | i | .
Cn1cc(/C=C2\SC(=O)N(CCC(=O)O)C2=O)c2ccccc21 | i | .
CN1CCN(c2nc(Nc3cccc(O)c3)nc3ccccc23)CC1 | + | .
CCS(=O)(=O)c1cccc(C(=O)N(CCN2CCOCC2)c2nc3c(C)c(C)ccc3s2)c1 | + | .
COc1ccc(CCS(=O)(=O)NCC2CCN(C)CC2)cc1 | i | i
C=CCN1CC(c2nc3ccccc3n2CC(O)COc2c(C)cccc2C)CC1=O (stereo unspecified) | + | i
Cc1ccc(C(CNC(=O)c2cccs2)N2CCOCC2)cc1 (stereo unspecified) | i | i
Cc1ccc(Nc2ccc(NC(=O)c3ccc4c(c3)OCO4)cc2)nn1 | i | i
COc1ccc(-n2nnnc2SC(C)C(=O)Nc2nccs2)cc1 (stereo unspecified) | + | .
CC(=O)Cn1c(=O)c2c(nc3n(-c4ccccc4F)c(C)cn23)n(C)c1=O | i | .
CCOC(=O)N1CCc2nc(NC(C)=O)sc2C1 | i | i
Cc1ccc(S(=O)(=O)CCCC(=O)N(CCN(C)C)c2nc3ccc([N+](=O)[O-])cc3s2)cc1 | + | i
Cc1cc(C)cc(-n2ccnc(SCC(=O)Nc3ccc(Br)cc3)c2=O)c1 | i | .
COc1cc2nc(SCC(=O)N3CCN(c4ccccc4)CC3)n3nc(C)nc3c2cc1OC | . | i
CC(C)c1ccc(S(=O)(=O)NCC2CCN(C3CCCC3)CC2)cc1 | + | .
CSc1cccc(N2C(=O)N(Cc3cccc([N+](=O)[O-])c3)C3CS(=O)(=O)CC32)c1 (stereo unspecified) | i | i
CCCN(CCC)S(=O)(=O)c1ccc(C(=O)Nc2nnc(-c3cc(C)n(C)n3)o2)cc1 | i | i
Cc1nc(NCC2CCCO2)nc(Nc2ccc(F)cc2)c1[N+](=O)[O-] (stereo unspecified) | i | i
CNC(=O)c1c(NC(=O)CCSc2ccc(OC)cc2)sc(C)c1C | i | i
COc1ccc(SCCCC(=O)Nc2nnc(-c3cc(C)n(C)n3)o2)cc1 | i | i
CCc1ccccc1-n1c(-c2ccccc2)cn2c3c(=O)n(CCOC)c(=O)n(C)c3nc12 | + | .
SMILES | GluA2 TARP mod | GIRK2 act
CS(=O)(=O)N1CCC(C(=O)Nc2ccccc2NC(=O)c2ccccn2)CC1 | . | i
CCOc1ccc2nc(NC(=O)C3CCN(S(C)(=O)=O)CC3)sc2c1 | . | i
COc1ccc(CCC(=O)NCC2CCN(C3CCCC3)CC2)cc1 | . | i
CCOc1ccccc1NC(=O)Cn1cc(-c2ccccc2)c2ncn(CCOC)c(=O)c21 | i | i
CCCCN1CC(c2nc3ccccc3n2Cc2ccccc2)CC1=O (stereo unspecified) | i | .
CCc1ccc(NC(=O)C(=O)Nc2ccc([N+](=O)[O-])cc2)cc1 | i | .
COc1ccc(C(=S)N2CCN(C(c3ccccc3)c3ccccc3)CC2)cc1OC | i | .
CC1CN(CC(O)COc2cccc3ccccc23)CC(C)O1 (stereo unspecified) | i | .
c1ccc(-c2nnc(-c3ccncc3)o2)cc1 | i | .
COc1ccc(OCC(=O)NCCc2ccc(OC)c(OC)c2)cc1 | i | i
COc1ccc(C(=O)Nc2cc3c4c(c2)CCN4C(=O)CC3)cc1 | + | i
CCOC(=O)c1c(NC(=O)c2ccc(S(=O)(=O)N(C)C3CC3)cc2)sc2c1CCN(CC)C2 | + | i
CCc1ccc(S(=O)(=O)N2CCN(c3ccc4nnc(-c5ccco5)n4n3)CC2)cc1 | i | i
COc1cccc(COc2coc(C(=O)Nc3nc4ccc(Cl)cc4s3)cc2=O)c1 | i | i
Cc1ccc(CCNC(=O)CCCn2c(=O)[nH]c3ccccc3c2=O)cc1 | i | i
CCOC(=O)c1sc(NC(=O)c2ccncc2)c(C(=O)OCC)c1C | + | .
CCOc1ccc(CC(=O)Nc2nc3c(OC)cc([N+](=O)[O-])cc3s2)cc1 | i | .
CC1(C)CC(=O)C2=C(C1)NC1=C(C(=O)CC(C)(C)C1)C2c1cccs1 | i | i
COCCNC(=O)Cc1ccc(NC(=O)c2ccc(S(=O)(=O)N(C)C)cc2)cc1 | . | i
O=C(NCCN1CCn2cc(OCc3ccccc3)c(=O)cc2C1=O)C1CC1 | i | i
COc1cc(/C=C/c2ccc3cccc(O)c3n2)ccc1O | + | .
CCN(CC)S(=O)(=O)c1ccc(C(=O)Nc2cc(-c3cccs3)nn2CCO)cc1 | + | i
Cn1cccc1C(CNC(=O)c1ccc(F)cc1)N1CCOCC1 (stereo unspecified) | + | i
COc1ccc(N2CCN(C(=O)/C=C/c3ccc(OC)c(OC)c3)CC2)nn1 | . | i
CCOC(=O)CNC(=O)CSc1ccnc2c1c(=O)n(C)c(=O)n2C | i | i
SMILES | GluA2 TARP mod | GIRK2 act
CN1CCN(NC(=O)C(=O)Nc2ccc(F)c(Cl)c2)CC1 | i | i
Cc1ccc(S(=O)(=O)NNc2ccc(Cl)nn2)cc1 | i | i
COc1ccc(C(CNC(=O)c2cccc([N+](=O)[O-])c2C)N2CCOCC2)cc1 (stereo unspecified) | + | .
Cc1ccc(C)c(S(=O)(=O)Nc2ccc(C(=O)NCCc3ccccc3)cc2)c1 | i | .
Cc1ccc2nc(NC(=O)c3ccc(S(=O)(=O)C(C)C)cc3)sc2c1 | + | .
COC(=O)N1CCC(CNS(=O)(=O)c2ccccc2Br)CC1 | i | i
COc1ccc2c(c1)CCN(C(=O)c1nc(-c3cnccn3)no1)C2 | i | i
COc1ccccc1-c1cnn2c(N3CCN(CC#N)CC3)cc(C)nc12 | i | i
Cc1cc(-c2nnc(NC(=O)c3ccc(Cl)cc3)o2)nn1C | + | i
CCC(=O)N(CCC1(c2ccc(OC)cc2)CCOC(C)(C)C1)Cc1ccc(Cl)cc1 (stereo unspecified) | + | .
CC(C)OCCCNC(=O)c1ccc(Cn2c(=S)[nH]c3ccc(Br)cc3c2=O)cc1 | i | i
Cc1ccsc1C(O)CNC(=O)C1c2ccccc2Oc2ccccc21 (stereo unspecified) | + | i
COCC(=O)N1CCCc2ccc(NC(=O)c3cn(C)nc3OC)cc21 | i | i
COc1ccc(S(=O)(=O)NCc2nnnn2-c2ccc(F)cc2)cc1 | + | .
CCN(CC)CCn1c(SCC#N)nc2cc(C(=O)OC)ccc2c1=O | +! | i
NC(=O)C1CCN(c2oc(-c3cccs3)nc2S(=O)(=O)c2ccccc2)CC1 | i | i
COc1ccc(Nc2nnnc3c2cnn3-c2ccccc2)c(OC)c1 | i | i
CC(C)CC(=O)Nc1ccc(S(=O)(=O)N2CCN(c3cnccn3)CC2)cc1 | i | i
COc1ccc2nc(NC(=O)NC34CC5CC(CC(C5)C3)C4)sc2c1 | i | i
O=C(NCCCn1ccnc1)C1(c2cc(-c3ccco3)on2)CC1 | . | i
COC(=O)c1ccccc1N=Nc1c(N)[nH]n(-c2ccccc2)c1=O | + | .
